The values that follow come from ChEMBL document CHEMBL4513146, “CO-ADD screening of Karazin Kharkiv National University (Ukraine) compounds”.

In general, Inhibition refers to the drop in the measured response relative to a control, in per cent.

Test [1] has as its system Staphylococcus aureus. To be noted: Concentration 32 ug.mL-1;; ASSAY_TEST Inhibition of Bacterial Growth; detection method Absorption (OD600); MEDIA CAMHB; plate type 384well; NBS; CORNING #3640; time 18 hr.
Test [2] has as its system Escherichia coli. To be noted: Concentration 32 ug.mL-1;; ASSAY_TEST Inhibition of Bacterial Growth; detection method Absorption (OD600); MEDIA CAMHB; plate type 384well; NBS; CORNING #3640; time 18 hr.

Each structure is given as a SMILES string. Entries with a potency or affinity are not part of this list.

Take `COc1ccc(-c2cc3c4nn(CC(=O)Nc5cc(C)ccc5OC)c(=O)n4ccn3n2)cc1`: the Inhibition in test [1] is 1.5%; in test [2], -0.57%.

Take `COc1ccc(NC(=O)Cn2nc3ccc(SCc4ccc(Cl)cc4)nn3c2=O)cc1Cl`: the Inhibition in test [1] is given as -4.58%; in test [2], -11.11%.

As to `O=c1c2sccc2n2c(=O)n(Cc3ccc(Br)cc3)nc2n1Cc1cccs1`, the figures for the Inhibition in test [1] and in test [2] were -10.81% and -9.69%, respectively.

As for `Cc1c(Cl)cccc1NC(=O)CSc1nc2ccccc2n2c(C)nnc12`, the Inhibition is reported as 7.92% in test [1] and 3.58% in test [2].

As to `Cc1cc(C)c(NC(=O)Cn2nc3c(N4CCN(c5ccccc5)CC4)nccn3c2=O)c(C)c1`, the Inhibition in test [1] is 13.62%; in test [2], -0.55%.

Consider `O=C(Cn1nc2c(Oc3ccccc3)nccn2c1=O)Nc1ccccc1F`, for which the Inhibition in test [1] is on record as 6.14%; in test [2], -2.38%.

Turning to `CCOc1ccc(-n2ccn3c(SC(C)C(=O)Nc4ccc5c(c4)OCCO5)nnc3c2=O)cc1` (centres undefined), the Inhibition was found to be 14.02% in test [1] and 0.39% in test [2].

Consider `O=C(Cn1nc2ccc(Sc3cccc(F)c3)nn2c1=O)NCc1ccc(Cl)cc1`, for which the Inhibition in test [1] amounted to 1.01%; in test [2], 1.23%.

For the compound `Cc1ccc(CN(c2ccccc2)S(=O)(=O)c2ccc3nncn3c2)cc1`, the Inhibition in test [1] was 12.66%; in test [2], -4.44%.

Regarding `CCc1ccccc1Sc1nccn2c(=O)n(CC(=O)N3CCN(c4ccccc4F)CC3)nc12`, the Inhibition in test [1] is -3.66%; in test [2], -8.54%.

For the compound `COc1ccc(N2CCN(C(=O)Cn3nc4c(Sc5cccc(C)c5)nccn4c3=O)CC2)cc1`, the Inhibition in test [1] is recorded as 0.43%; in test [2], -16.62%.

Consider `O=C(Cn1nc2c(SC3CCCCC3)nccn2c1=O)Nc1ccccc1Br`, for which the values for the Inhibition in test [1] and in test [2] were -0.6% and -5.42%, respectively.
